Measurements taken from the supplement of paper PMC10849652.
Of roughly 7,900 targets only a part is listed; those with a hit were picked by preference. About 0.6% of all pairs of compound and target were hits. A number with no mark means an inactive call.

Columns and labels:
Assay in all cases: log2 fold change, soluble protein after heating vs DMSO (PISA); higher = thermal stabilisation; K562 cells, 10 uM, 30 min; active = over 0.2 and 3.5 SD of the protein, either way, in both replicates (recomputed)
[1] = compound: CC[C@@H]1C(=O)N(C)c2cnc(Nc3ccc(C(=O)NC4CCN(C)CC4)cc3OC)nc2N1C1CCCC1
Method in brief: (§1)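 Soluble protein was quantified by TMTpro 16plex LC-MS/MS after channel sums were equalised. It was obtained as the supernatant after 21,000xg for 90 min from pooled aliquots of K562 cells (2×10^6 cells/mL, 10 μM compound, 30 min) heated for 3 min across 48°C-58°C and extracted in PBS with 0.5% NP-40 at 4°C. Thermal stability values are relative to control samples and come from duplicates. They are given as log2 fold changes.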

volasertib = compound: CC[C@@H]1C(=O)N(C)c2cnc(Nc3ccc(C(=O)N[C@H]4CC[C@H](N5CCN(CC6CC6)CC5)CC4)cc3OC)nc2N1C(C)C [volasertib]
Method in brief: as §1

[2] = compound: CC[C@H](C)N1C=C(C2=C(C=C(C=C21)C3=CN=C(C=C3)N4CCNCC4)C(=O)NCC5=C(C=C(NC5=O)C)C)C
Method in brief: as §1

epoxomicin = compound: CC[C@H](C)[C@@H](C(=O)N[C@@H]([C@@H](C)O)C(=O)N[C@@H](CC(C)C)C(=O)[C@]1(CO1)C)NC(=O)[C@H]([C@@H](C)CC)N(C)C(=O)C [epoxomicin]
Method in brief: as §1

[3] = compound: CCn1c(C(=O)N(C2CC2)C2CC2)cc2c3c(ncn3C)c(Nc3cc(C)n(C)n3)nc21
Method in brief: as §1

[4] = compound: CCn1cc(-c2ccnc3[nH]c(-c4cccc(CN(C)C)c4)cc23)c(-c2ccc(NC(=O)N(C)C)cc2)n1
Method in brief: as §1

[5] = compound: CN(C)CC(=O)Nc1ccc2[nH]c(=O)c3ccccc3c2c1
Method in brief: as §1

rosiglitazone = compound: CN(CCOC1=CC=C(C=C1)C[C@H]2C(=O)NC(=O)S2)C3=CC=CC=N3 (racemic) [rosiglitazone]
Method in brief: as §1

[6] = compound: CN1C2=C(C3=C1C(=O)N(N=C3)CC4=CC(=CC=C4)N)SC(=C2)S(=O)C
Method in brief: as §1

[7] = compound: CN1CCC(CNc2ccc3ncc(-c4cccc(OC(F)(F)F)c4)n3n2)CC1
Method in brief: as §1

saracatinib = compound: CN1CCN(CCOc2cc(OC3CCOCC3)c3c(Nc4c(Cl)ccc5c4OCO5)ncnc3c2)CC1 [saracatinib]
Method in brief: as §1

sotrastaurin = compound: CN1CCN(c2nc(C3=C(c4c[nH]c5ccccc45)C(=O)NC3=O)c3ccccc3n2)CC1 [sotrastaurin]
Method in brief: as §1

alvocidib = compound: CN1CC[C@H](c2c(O)cc(O)c3c(=O)cc(-c4ccccc4Cl)oc23)[C@H](O)C1 [alvocidib]
Method in brief: as §1

Tubastatin A = compound: CN1CCc2c(c3ccccc3n2Cc2ccc(C(=O)NO)cc2)C1 [Tubastatin A]
Method in brief: as §1

[8] = compound: CNC(=O)C1=CC=CC=C1NC2=NC(=NC=C2Cl)NC3=C(C=C(C=C3)N4CCOCC4)OC
Method in brief: as §1

defactinib = compound: CNC(=O)c1ccc(Nc2ncc(C(F)(F)F)c(NCc3nccnc3N(C)S(C)(=O)=O)n2)cc1 [defactinib]
Method in brief: as §1

rucaparib = compound: CNCc1ccc(-c2[nH]c3cc(F)cc4c3c2CCNC4=O)cc1 [rucaparib]
Method in brief: as §1

[9] = compound: CNc1nc(-c2ccc3c(N)n[nH]c3c2)cc(N2C[C@@H](C(=O)NC3CCCCC3)CC[C@H]2C)n1
Method in brief: as §1

encorafenib = compound: COC(=O)N[C@@H](C)CNc1nccc(-c2cn(C(C)C)nc2-c2cc(Cl)cc(NS(C)(=O)=O)c2F)n1 [encorafenib]
Method in brief: as §1

[10] = compound: COC(=O)[C@H](CCSC)NC(=O)C1=C(C=C(C=C1)NC[C@H](CS)N)C2=CC=CC=C2
Method in brief: as §1

UniProt O43865, sequence (O43865 whole entry, looked up): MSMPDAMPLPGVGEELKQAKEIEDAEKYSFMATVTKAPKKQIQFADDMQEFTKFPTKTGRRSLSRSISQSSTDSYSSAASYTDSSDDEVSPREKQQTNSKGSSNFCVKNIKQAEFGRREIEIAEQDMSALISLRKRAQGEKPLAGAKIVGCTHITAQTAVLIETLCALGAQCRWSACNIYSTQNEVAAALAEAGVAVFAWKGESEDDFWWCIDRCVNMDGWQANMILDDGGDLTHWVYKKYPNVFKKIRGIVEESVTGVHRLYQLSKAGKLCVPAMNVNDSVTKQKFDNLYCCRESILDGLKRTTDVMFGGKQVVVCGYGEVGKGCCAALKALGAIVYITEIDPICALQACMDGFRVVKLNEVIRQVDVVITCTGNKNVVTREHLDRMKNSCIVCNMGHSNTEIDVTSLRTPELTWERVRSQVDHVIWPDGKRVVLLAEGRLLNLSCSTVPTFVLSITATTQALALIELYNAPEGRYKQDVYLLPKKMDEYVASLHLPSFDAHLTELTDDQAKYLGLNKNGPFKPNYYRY
UniProt P05091, sequence (P05091 whole entry, looked up): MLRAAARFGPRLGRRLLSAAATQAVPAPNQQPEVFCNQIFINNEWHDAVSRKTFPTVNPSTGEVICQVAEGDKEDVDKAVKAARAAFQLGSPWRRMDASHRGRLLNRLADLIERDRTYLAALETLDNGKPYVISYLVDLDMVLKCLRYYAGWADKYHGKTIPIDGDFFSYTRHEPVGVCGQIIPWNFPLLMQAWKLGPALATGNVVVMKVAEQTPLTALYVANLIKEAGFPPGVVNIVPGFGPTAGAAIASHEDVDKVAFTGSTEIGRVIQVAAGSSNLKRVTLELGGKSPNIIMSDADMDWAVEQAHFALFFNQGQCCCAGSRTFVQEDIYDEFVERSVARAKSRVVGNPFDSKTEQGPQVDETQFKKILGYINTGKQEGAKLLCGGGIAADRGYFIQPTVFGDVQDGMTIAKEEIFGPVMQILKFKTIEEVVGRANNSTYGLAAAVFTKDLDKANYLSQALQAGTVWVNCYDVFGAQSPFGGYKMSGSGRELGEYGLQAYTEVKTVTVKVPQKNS
UniProt Q9UBL3, sequence (Q9UBL3 whole entry, looked up): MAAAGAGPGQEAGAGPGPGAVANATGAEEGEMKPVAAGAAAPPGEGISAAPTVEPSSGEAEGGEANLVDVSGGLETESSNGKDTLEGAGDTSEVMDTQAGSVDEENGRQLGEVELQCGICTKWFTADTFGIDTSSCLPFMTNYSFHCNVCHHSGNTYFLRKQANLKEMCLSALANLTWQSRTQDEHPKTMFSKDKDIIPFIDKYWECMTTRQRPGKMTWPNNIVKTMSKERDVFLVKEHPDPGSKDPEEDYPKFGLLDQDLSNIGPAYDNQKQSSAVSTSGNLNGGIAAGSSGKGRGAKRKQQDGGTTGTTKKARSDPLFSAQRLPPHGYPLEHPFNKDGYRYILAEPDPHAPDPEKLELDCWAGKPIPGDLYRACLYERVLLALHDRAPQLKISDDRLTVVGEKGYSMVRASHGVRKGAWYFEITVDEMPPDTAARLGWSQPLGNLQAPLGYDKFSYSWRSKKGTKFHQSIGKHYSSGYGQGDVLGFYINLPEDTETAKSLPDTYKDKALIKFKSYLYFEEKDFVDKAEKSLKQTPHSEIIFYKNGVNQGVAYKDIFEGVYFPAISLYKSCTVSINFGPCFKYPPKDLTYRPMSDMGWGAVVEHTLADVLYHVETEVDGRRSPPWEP
UniProt P11766, sequence (P11766 whole entry, looked up): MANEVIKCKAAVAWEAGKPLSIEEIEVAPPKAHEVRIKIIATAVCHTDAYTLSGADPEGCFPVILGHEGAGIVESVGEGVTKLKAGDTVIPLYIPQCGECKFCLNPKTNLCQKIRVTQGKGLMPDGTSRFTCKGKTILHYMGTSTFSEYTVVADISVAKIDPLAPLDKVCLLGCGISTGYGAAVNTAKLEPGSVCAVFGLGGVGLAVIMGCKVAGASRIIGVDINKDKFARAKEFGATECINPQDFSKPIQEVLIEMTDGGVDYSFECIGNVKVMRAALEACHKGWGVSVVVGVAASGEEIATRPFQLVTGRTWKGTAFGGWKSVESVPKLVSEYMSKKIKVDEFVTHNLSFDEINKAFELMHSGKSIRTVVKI

| Target | log2 fold change [1] | log2 fold change (volasertib) | log2 fold change [2] | log2 fold change (epoxomicin) | log2 fold change [3] | log2 fold change [4] | log2 fold change [5] | log2 fold change (rosiglitazone) | log2 fold change [6] | log2 fold change [7] | log2 fold change (saracatinib) | log2 fold change (sotrastaurin) | log2 fold change (alvocidib) | log2 fold change (Tubastatin A) | log2 fold change [8] | log2 fold change (defactinib) | log2 fold change (rucaparib) | log2 fold change [9] | log2 fold change (encorafenib) | log2 fold change [10] |
| --- | --- | --- | --- | --- | --- | --- | --- | --- | --- | --- | --- | --- | --- | --- | --- | --- | --- | --- | --- | --- |
| ASH2L (UniProt Q9UBL3) | -0.117 | -0.327 (active) | 0.079 | 0.041 | -0.017 | -0.012 | -0.003 | -0.004 | 0.001 | -0.012 | 0.023 | -0.025 | -0.035 | 0.052 | 0.023 | -0.12 | 0.012 | -0.036 | 0.037 | -0.009 |
| ALDH2 (UniProt P05091) | -0.025 | 0.06 | -0.009 | -0.038 | -0.017 | -0.042 | 0.029 | 0.058 | -0.048 | -0.006 | 0.007 | -0.099 | -0.04 | -0.032 | 0.078 | -0.055 | -0.099 | 0.026 | 0.013 | -0.03 |
| ADH5 (UniProt P11766) | 0.01 | 0.02 | -0.024 | -0.016 | 0.043 | -0.001 | -0.01 | 0.026 | -0.052 | -0.02 | 0.04 | 0.03 | 0.011 | -0.025 | -0.025 | -0.014 | -0.066 | -0.025 | -0.006 | 0.002 |
| AHCYL1 (UniProt O43865) | 0.021 | 0.036 | -0.099 | -0.007 | -0.027 | -0.097 | 0.018 | 0.018 | -0.115 | -0.063 | 0.101 | 0.014 | 0.1 | -0.042 | 0.182 | 0.104 | 0.044 | 0.061 | -0.043 | -0.005 |
